According to the supplement of paper PMC11219838:

tested on: Caenorhabditis elegans L1 (N2); assay: survival and reproduction score of C. elegans L1 (0: 0-10 living worms, 1: 11-20, 2: 21-50, 3: >50, 4: overgrown) (score 0-4); higher = more worms, less nematicidal, active = 1 or less; extreme values may be limits of the assay; conditions: 60 µM; 6 days; temperature: 20 °C
Description: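 DODA library (846 commercial 1,3,4- and 1,2,4-oxadiazole compounds plus commercial nematicide controls) screened at a single dose of 60 µM (0.6% DMSO) in 96-well plates, two biological replicates. Read-outs: C. elegans N2 L1 survival/reproduction score at day 6, 20 °C (0: 0-10 worms, 1: 11-20, 2: 21-50, 3: >50, 4: overgrown/starved). C. elegans daf-2 dauer, D. dipsaci and M. hapla J2 mobility at day 5, 20 °C, and P. penetrans mobility at day 5, 20 °C, each relative to DMSO controls. M. hapla egg hatching at day 12, 25 °C, relative to the mean of 8 DMSO wells on the same plate.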

Row | SMILES | survival and reproduction score
1 | Clc1ccccc1-c1noc(-c2ccccc2Cl)n1 | 2 (inactive)
2 | O=C(CSc1nnc(-c2ccccc2)o1)N1CCc2ccccc21 | 4 (inactive)
3 | Cc1ccc(-c2nnc(SCc3ccccc3C)o2)cc1 | 4 (inactive)
4 | Brc1ccc(CSc2nnc(-c3ccncc3)o2)cc1 | 4 (inactive)
5 | COc1ccccc1-c1nc(-c2ccc(Br)cc2)no1 | 4 (inactive)
6 | O=C(c1ccccc1-c1nc(-c2ccccc2)no1)N1CCCCC1 | 4 (inactive)
7 | CCOc1cc(-c2nc(-c3ccc(OC)cc3)no2)cc(OCC)c1OCC | 4 (inactive)
8 | c1ccc2cc(-c3nc(-c4ccncc4)no3)ccc2c1 | 0 (active)
9 | O=C(CSc1nnc(-c2ccco2)o1)Nc1cccc2ccccc12 | 4 (inactive)
10 | Clc1ccc(-c2noc(COc3ccccc3Cl)n2)cc1 | 4 (inactive)
11 | CN(C(=O)CSc1nnc(-c2ccccc2)o1)c1ccccc1 | 4 (inactive)
12 | COc1ccccc1-c1nnc(SCc2ccc(C#N)cc2)o1 | 4 (inactive)
13 | CC(C)(C)c1ccc(OCc2nc(-c3ccccc3)no2)cc1 | 4 (inactive)
14 | COc1ccc(CCC(=O)Nc2ccc(-c3noc(-c4ccc(F)cc4)n3)cc2)cc1 | 4 (inactive)
15 | Cc1ccc(-c2noc(-c3ccccc3OCC(N)=O)n2)cc1 | 4 (inactive)
16 | CC(C)c1ccc(OCc2nc(-c3ccncc3)no2)c(Br)c1 | 4 (inactive)
17 | CCn1c(SCc2nnc(-c3ccccc3)o2)nnc1-c1ccco1 | 4 (inactive)
18 | COc1ccc(-c2noc(COc3ccc(C4CCCCC4)cc3)n2)cc1 | 4 (inactive)
19 | FC(F)(F)c1ccc(-c2noc(-c3ccccc3Cl)n2)cc1 | 4 (inactive)
20 | CC(C)Oc1cccc(-c2nc(-c3ccccn3)no2)c1 | 4 (inactive)

Row | SMILES | survival and reproduction score
21 | CCc1ccc(OCc2nc(-c3ccc(C)cc3)no2)cc1 | 2 (inactive)
22 | Cc1cc(OCc2nc(-c3cccnc3)no2)c(C)cc1Br | 4 (inactive)
23 | COc1ccccc1CC(=O)Nc1ccc(-c2noc(-c3ccccc3C)n2)cc1 | 4 (inactive)
24 | COc1ccc(-c2nnc(SCC(=O)Nc3ccc(Cl)cc3C)o2)cc1 | 4 (inactive)
25 | Cc1[nH]c2ccc(-c3nnc(SCC(=O)NCc4ccc(F)cc4)o3)cc2c1C | 4 (inactive)
26 | FC(F)(F)c1cccc(-c2noc(-c3ccccc3Cl)n2)c1 | 3 (inactive)
27 | Cc1ccc(C)c(-c2nc(-c3ccc(Cl)cc3)no2)c1 | 4 (inactive)
28 | CN(C)C(=O)c1ccccc1-c1nc(-c2ccc(Cl)cc2)no1 | 4 (inactive)
29 | Cc1ccc(-c2noc(-c3ccc(C)cc3C)n2)cc1 | 4 (inactive)
30 | Brc1ccc(-c2nnc(-c3cccs3)o2)o1 | 0 (active)
31 | Clc1cc(Br)ccc1OCc1nc(-c2cccnc2)no1 | 4 (inactive)
32 | Cc1cccc(-c2noc(-c3ccc(Br)cc3)n2)c1 | 4 (inactive)
33 | Cc1cccc(OCc2nc(-c3ccncc3)no2)c1C | 4 (inactive)
34 | CCN(CC)C(=O)CSc1nnc(-c2ccc(Cl)cc2Cl)o1 | 4 (inactive)
35 | O=C(CSc1nnc(-c2ccc(Br)cc2)o1)NC1CCCC1 | 4 (inactive)
36 | c1ccc2c(-c3nc(-c4ccncc4)no3)cccc2c1 | 4 (inactive)
37 | CCCCc1nc(-c2ccc(-c3ccc(C)cc3)nc2OC)no1 | 4 (inactive)
38 | CC[C@H](C)[C@H]1O[C@]2(C=C[C@@H]1C)C[C@@H]1C[C@@H](C/C=C(\C)[C@@H](O[C@H]3C[C@H](OC)[C@@H](O[C@H]4C[C@H](OC)[C@@H](O)[C@H](C)O4)[C@H](C)O3)[C@@H](C)/C=C/C=C3\CO[C@@H]4[C@H](O)C(C)=C[C@@H](C(=O)O1)[C@]34O)O2.CO[C@H]1C[C@H](O[C@H]2[C@H](C)O[C@@H](O[C@@H]3/C(C)=C/C[C@@H]4C[C@@H](C[C@]5(C=C[C@H](C)[C@@H](C(C)C)O5)O4)OC(=O)[C@@H]4C=C(C)[C@@H](O)[C@H]5OC/C(=C\C=C\[C@@H]3C)[C@]54O)C[C@@H]2OC)O[C@@H](C)[C@@H]1O [abamectin] | 0 (active)
39 | O=C(CSc1nnc(-c2cccnc2)o1)c1ccc(Br)cc1 | 4 (inactive)
40 | COc1ccc(-c2noc(-c3cccc(C)c3)n2)cc1 | 0 (active)
